Screening results deposited in PubChem BioAssay by several laboratories.
Insulin prom inh: TRM-6 insulin promoter activity inhibition; TRM-6 cells (human fetal islet line), insulin promoter-eGFP reporter, imaging; reporter expression induced with tamoxifen; 130,000 compounds, 0.9% hits; inhibition, % at 2 µM; AID 1273;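 active = inhibition above the mean plus 3 SD, with well images judged a real hit on visual review, cut at about 60% in these data, passing the limit was not always enough; inconclusive = inhibition over the cutoff but images rejected on review; inactive = inhibition not above the cutoff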
ROMK primary: modulators of human ROMK potassium channel; B-score at 10 µM; AID 1918; Tet-inducible ROMK, thallium flux fluorescence; actives lie on both sides; P48048; 130,000 compounds, 2% hits;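 active = signal ratio slope over the read window, or its plate-corrected B-score, at least 3 SD from the plate mean, either direction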;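 also: B-score of the F/F0 ratio slope over 7 to 12 s after thallium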
Target sequence (P48048 whole entry, looked up): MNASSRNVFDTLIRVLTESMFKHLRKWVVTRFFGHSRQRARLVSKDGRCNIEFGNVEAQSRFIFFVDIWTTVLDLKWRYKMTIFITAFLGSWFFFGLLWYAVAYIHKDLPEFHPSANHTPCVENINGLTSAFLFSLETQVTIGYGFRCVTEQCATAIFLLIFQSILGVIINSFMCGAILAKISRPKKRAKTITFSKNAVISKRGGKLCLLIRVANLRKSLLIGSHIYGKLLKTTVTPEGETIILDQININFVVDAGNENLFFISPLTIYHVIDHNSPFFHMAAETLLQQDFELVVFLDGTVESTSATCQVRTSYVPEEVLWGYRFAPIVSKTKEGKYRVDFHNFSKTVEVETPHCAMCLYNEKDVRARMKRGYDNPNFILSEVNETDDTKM
HCT116 PTEN-null: growth suppressors of cells with PTEN tumor suppressor deletion | HCT116 PTEN-null viability, CellTiter-Glo, 60 h; active compounds read low | viability, % at 10 µM | 140,000 compounds, 1.2% hits | AID 827;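 active = viability at or below a set limit, 4 SD under the median of all tested compounds, cut at about 3.7% in these data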;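 also: PTEN knockout HCT116 line with beta catenin targeted HCT116 as companion control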
Lmaj promast: Leishmania major promastigote growth inhibition | inhibition, % at 10 µM | 200,000 compounds, 9% hits | Leishmania major promastigotes, resazurin fluorescence viability; in the data active = inhibition above about 50%;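 also: promastigotes grown with compound for 44 hours at 28 °C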
bCat KO growth: beta-catenin-lacking colon tumor cell growth suppression; AID 818; viability, % at 10 µM; 140,000 compounds, 1.5% hits; HCT116 beta-catenin knockout viability, CellTiter-Glo, 60 h; active compounds read low;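 active = viability at or under a set limit, the compound median less 4 SD, cut at about 6% in these data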
p97 ATPase inh: blocks human p97 ATPase activity. AID 1481. recombinant p97 ATPase, Kinase-Glo ATP luminescence, 3 h. inhibition, % at 8 µM. 220,000 compounds, 0.42% hits. P55072; in the data active = inhibition above about 15%
ROMK retest: confirmation of human ROMK potassium channel modulators | shares compounds with ROMK primary | ROMK thallium flux, fluorescence ratio; active compounds read low | normalized thallium flux (F/F0 slope) at 10 µM | 3,000 compounds, 54% hits;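 active = Flux at 10 µM at least 3 SD below or above vehicle control mean in one or both replicates; inconclusive = no clear call, values can overlap the other calls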
Each line names hits and unclear results; the compound was inactive in the other large screens (follow-up assays come after a bar, where shown). Shown are actives, neighbours in structure and some others; about 10% of the full set was active somewhere.

N=c1n(Cc2ccc(Cl)cc2)c2ccccc2n1CC(O)COc1ccccc1 (centres undefined)	ROMK primary -4.16, Lmaj promast 100.5 (no result: Insulin prom inh, HCT116 PTEN-null, bCat KO growth) | ROMK retest 0.0539
O=[N+]([O-])c1ccc2c(c1)ncn2-c1ccccc1	none (no result: Insulin prom inh, ROMK primary)
CCN1CCN(C(=O)C2CCC(CNS(=O)(=O)c3ccccc3)CC2)CC1 (centres undefined)	none
O=C1CN(C(=O)c2cc3ccccc3oc2=O)C(c2ccc(F)cc2)c2cc(F)ccc2N1 (centres undefined)	ROMK primary 4 | ROMK retest inactive
Cc1oc(=O)c(NC(=O)c2cccc(Cl)c2)cc1C(=O)c1ccccc1	none (no result: ROMK primary)
Cc1ccc(C)c2[nH]c(=O)c(CN(CC3CCCO3)C(=S)NCc3ccco3)cc12 (centres undefined)	ROMK primary -3.5 (no result: Insulin prom inh, HCT116 PTEN-null, Lmaj promast, bCat KO growth) | ROMK retest inconclusive
CCCSC(=S)c1c(C)[nH]n(-c2ccccc2)c1=O	none (no result: Insulin prom inh, ROMK primary, HCT116 PTEN-null, Lmaj promast, bCat KO growth) | ROMK retest 0.12
N#C/C(=C(/O)C(Cl)(Cl)Cl)c1nc2ccccc2[nH]1	ROMK primary -4.95 (no result: Insulin prom inh, HCT116 PTEN-null, Lmaj promast, bCat KO growth) | ROMK retest 0.045
Cc1cc(-c2csc(NC(=O)c3cc4ccccc4o3)n2)c(C)n1C	none (no result: ROMK primary) | ROMK retest inconclusive
Cc1c(O)nc(SCC(=O)Nc2ccc3c4c(cccc24)CC3)n(-c2ccc(F)cc2)c1=O	none
N=C1/C(=C\c2ccc(-c3cccc(C(=O)O)c3)o2)C(=O)N=C2SC=C(c3ccccc3)N12	none (no result: Insulin prom inh, ROMK primary, HCT116 PTEN-null, Lmaj promast, bCat KO growth) | ROMK retest 0.059
O=C(NNC1CC(=O)N(c2ccccc2)C1=O)c1cccnc1 (centres undefined)	none (no result: Insulin prom inh, ROMK primary, HCT116 PTEN-null, Lmaj promast, bCat KO growth) | ROMK retest inactive
CC(=O)n1cc(N(C(=O)CCl)c2ccccc2)c2ccccc21	ROMK primary -2.84 (no result: Insulin prom inh, HCT116 PTEN-null, Lmaj promast, bCat KO growth) | ROMK retest inconclusive
O=C1CCC(=O)N1CCC(c1ccc(F)cc1)c1ccco1 (centres undefined)	none (no result: ROMK primary)
Cc1noc(C)c1S(=O)(=O)N1CCC(C(=O)N(C)Cc2ccccc2)CC1	none
CN1C(=O)C2(OCC(COc3ccc(Cl)cc3)O2)c2ccccc21 (centres undefined)	none (no result: ROMK primary) | ROMK retest inactive
COc1ccc(OCC(O)Cn2c(=N)n(Cc3ccccc3)c3ccccc32)cc1 (centres undefined)	ROMK primary -7, HCT116 PTEN-null 1.4, Lmaj promast 100.7, bCat KO growth 0.8 (no result: Insulin prom inh) | ROMK retest 0.0481
O=C1CCCC2=C1C(c1ccc(O)cc1)c1c(ccc3ccccc13)N2 (centres undefined)	none (no result: Insulin prom inh, HCT116 PTEN-null, bCat KO growth)
O=S(=O)(NCc1ccccc1)NCc1ccccc1	none (no result: ROMK primary, HCT116 PTEN-null, bCat KO growth) | ROMK retest inactive
O=C(CN1CCCc2ccccc21)N/N=C/c1ccccc1	none (no result: Insulin prom inh, ROMK primary)
CCN(C(=O)COC(=O)c1cccc(NS(=O)(=O)c2ccc(F)c(F)c2)c1)C1CCS(=O)(=O)C1 (centres undefined)	none (no result: HCT116 PTEN-null, bCat KO growth)
Cn1c(=O)c2c(nc(N3CCNCC3)n2Cc2ccccc2Cl)n(C)c1=O	ROMK primary 1.6 (no result: HCT116 PTEN-null, bCat KO growth) | ROMK retest inactive
CCCCCCCCCCn1ccc(=N)cc1	ROMK primary -3.62 (no result: Insulin prom inh, HCT116 PTEN-null, Lmaj promast, bCat KO growth) | ROMK retest inconclusive
CC(C)Nc1nc(NC(C)C)nc(SCC(N)=O)n1	none (no result: Insulin prom inh, ROMK primary, HCT116 PTEN-null, bCat KO growth)
N=c1n(CCO)c2ccccc2n1Cc1ccc(Cl)cc1	none (no result: ROMK primary)
Cc1cc(C)nc(SCc2nnc(SCC(=O)Nc3ccccc3C)n2Cc2ccco2)n1	none (no result: ROMK primary)
Cc1cc(N)n(-c2ccc(Oc3ccccc3)c(S(=O)(=O)O)c2)n1	none (no result: HCT116 PTEN-null, bCat KO growth)
CCOC(=O)Cc1csc(NC(=O)CCS(=O)(=O)Cc2ccccc2)n1	none (no result: ROMK primary)
Nc1nc(Nc2ccccc2)sc1C(=O)c1ccccc1	none (no result: Insulin prom inh, ROMK primary, HCT116 PTEN-null, Lmaj promast, bCat KO growth) | ROMK retest inconclusive
CCOC(=O)c1sc(Nc2nc3cc4c(cc3s2)OCO4)cc1C	none (no result: Insulin prom inh, ROMK primary)
CN(Cc1ccc(Cl)cc1)C(=O)CCl	ROMK primary -4.66 (no result: Insulin prom inh, HCT116 PTEN-null, bCat KO growth) | ROMK retest inconclusive
CCOc1ccc(NC(=O)NC(=O)N(C)S(=O)(=O)c2ccc(C)cc2)cc1	ROMK primary -2 (no result: HCT116 PTEN-null, bCat KO growth) | ROMK retest inactive
CC1(C)CN2C(=S)N(c3ccccc3)C(c3ccccc3)N2C1 (centres undefined)	none
O=C1c2ccccc2C(=O)N1CCCCSc1nc2ccccc2c(=O)n1CCCN1CCOCC1	ROMK primary -3 (no result: Insulin prom inh, HCT116 PTEN-null, bCat KO growth) | ROMK retest 0.0536
O=C(O)c1cc(N2C(=O)C3CC=CCC3C2=O)ccc1NCc1cccnc1 (centres undefined)	ROMK primary 2.59 | ROMK retest inactive
